Screens as filed in PubChem BioAssay.
KB-3-1 tox = qHTS assay for MDR1-selective chemotherapeutics: Primary screen using the parental adenocarcinoma cell KB-3-1 | Potency, µM (titrated, usually from 46.1 µM), usual class: cytotoxic | AID 1347075, 2019 | 1.4% of 400,000 active | KB-3-1 viability, CellTiter-Glo ATP luminescence, 72 h; also: % is scaled to controls: 0 for no effect and ±100 for the full control effect; nearly all actives have a fitted effect of over 60% in size
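Parental KB-3-1 viability, qHTS format: 72 h compound exposure, 37 °C; CellTiter-Glo; media-only wells and DMSO plates as controls; concentration-effect fits on corrected data.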
HepG2 tox = qHTS for Inhibitors of TGF-b: Cytotox Counterscreen; HepG2 CAGA-GFP viability, ATP luminescence, 18 h; 0.76% of 410,000 active; Potency, µM (doses to about 46.1 µM), for inactives: at the highest dose activity change, negative = cytotoxicity, hits mostly cytotoxic
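CellTiter-Glo luminescence gave cytotoxicity after 18 hours at 37 degrees C. The cells were HepG2 CAGA-GFP in 1% FBS DMEM, stimulated with 500 pg/mL TGF-beta after compound addition. %Activity was normalised to no-cell wells (complete cell-killing) and DMSO (no toxicity), and curves were fitted and classified.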
KB-V1 cytotox = qHTS assay for MDR1-selective chemotherapeutics: Primary screen using the drug-selected MDR subline cells KB-V1 | Potency, µM (top dose mostly 46.1 µM), actives largely listed as cytotoxic | AID 1347076, 2019 | KB-V1 MDR cells viability, CellTiter-Glo, 72 h | 3.4% of 400,000 active; also: % is scaled to controls: 0 for no effect and ±100 for the full control effect; nearly all actives have a fitted effect of over 60% in size
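In this primary screen, KB-V1 cells overexpressing P-gp are incubated with library compounds (lowest to highest concentration) for 72 h at 37 degrees C before a luminescent ATP viability read.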
S2 tox = Viability Counterscreen for Primary qHTS for Inhibitors of ATXN expression; S2 cells (HEK-293 line with an ATXN2-luciferase reporter) viability, CellTiter-Fluor protease fluorescence, 24 h; Potency, µM (series often up to 56.7 µM), actives largely listed as cytotoxic; 0.49% of 400,000 active; also: nearly all actives have a fitted effect of over 40% in size
TGFb inhibitor = qHTS for Inhibitors of TGF-b | HepG2 CAGA-GFP TGF-b/SMAD3 reporter, GFP fluorescence, 18 h; TGF-beta stimulated, 500 pg/mL final | Potency, µM (titrated, usually from 46.1 µM), inactives show top-dose activity, negative = inhibition, usual class: inhibitors | 1.2% of 410,000 active; also: % is scaled to controls: 0 for no effect and ±100 for the full control effect; nearly all actives have a fitted effect of over 65% in size
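Per well, imaged GFP fluorescence of HEPG2 CAGA-GFP cells gives the signal; cells get compound, then TGF-beta (500 pg/mL final), 18 h at 37 degrees C; %Activity versus -TGF-beta and +DMSO controls.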
ATXN2 expr inh = Primary qHTS for Inhibitors of ATXN expression; HEK-293 ATXN2-luciferase reporter, luminescence, 24 h; Potency, µM (series often up to 57 µM), for the others: at the highest dose activity change, negative = inhibition, most hits filed as inhibitors; 0.72% of 360,000 active; AID 1745845, 2022; also: % is scaled to controls: 0 for no effect and ±100 for the full control effect; nearly all actives have a fitted effect of over 55% in size
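ATXN2-luciferase reporter cells (luciferase flanked by upstream and downstream ATXN2 gene portions) were treated 24 h at 37 °C with compounds at up to 57 uM. SteadyGlo luminescence gave expression; GF-AFC fluorescence gave viability.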
* hit, by the source's call; i = inactive; u = inconclusive; x = no result shown; [ ] = another dose, or the depositor's remark. Hits are enriched below; roughly 5.9% of the tested compounds scored in any of these assays. Calls follow the shape of the dose curve; as a rule, active = well fitted curve in the direction sought with a large enough effect; inconclusive = small, poorly fitted or top-dose-only effect, or another doubt; inactive = no such curve, though single readings can be large; an effect the other way counts as inactive or inconclusive. Potency is read from the fitted curve at half-maximal effect.

SMILES	KB-3-1 tox	HepG2 tox	KB-V1 cytotox	S2 tox	TGFb inhibitor	ATXN2 expr inh
O=C(/C=C/c1cn(-c2ccccc2)nc1-c1cccc(Cl)c1)N1CCN(c2ccccn2)CC1	u	6%	23µM*	u	11%	-26%
CCOC(=O)c1sc(NC(=O)CCN2CCCCCC2)c(C(=O)OCC)c1C	i	18µM*	i	i	u	1%
COc1ccc(Cl)cc1-c1cc(C(=O)Nc2ccc(Br)cc2)[nH]n1	i	-14%	i	i	u	u
Cc1cc(C)cc(N(C(=O)CNS(=O)(=O)c2ccccc2)C(C(=O)NCc2ccccc2)c2ccc(C)o2)c1 (stereo not given)	i	-3%	i	i	4%	8%
CCCCNC(=O)CSc1nc2ccccc2c(=O)n1Cc1ccc2c(c1)OCO2	i	-22%	i	x	-8%	x
CCCc1nc2c3ccccc3ccn2c1Cc1ccc(C)cc1	i	-27%	i	u	u	57%
Cc1ccc(/C=C2\SC(=S)N(CCC(=O)N3CCOCC3)C2=O)cc1	12µM*	-23%	u	i	-1%	36%
CN(C)S(=O)(=O)c1cccc(NC(=O)c2ccc(OC(F)(F)F)cc2)c1	u	-24%	2.6µM*	u	u	u
Cc1cc(C)c(C(CC(=O)c2cccs2)C(C#N)C#N)c(C)c1 (stereo not given)	u	13µM*	i	x	18µM*	u
COCC(=O)Nc1ccccc1-c1ccccc1	i	-18%	i	u	-2%	2%[11.3 µM]
N#Cc1c(N2CCCCC2)nc(N)c2c(N)nc3c(c12)CC(c1ccccc1)O3 (stereo not given)	i	0%	u	i	-1%	-1%
Cc1ccc(-c2nc3ncccc3o2)cc1NC(=O)c1ccc([N+](=O)[O-])o1	u	-21%	18µM*	u	-27%	-8%
O=C(COc1ccc(S(=O)(=O)NC2CCCCC2)cc1)N1CCN(c2ccc(F)cc2)CC1	16µM*	0%	u	u	u	u
Cc1cccn2c(=O)c(C=O)c(N3CCCCCC3)nc12	i	-4%	15µM*	i	u	-6%
CC(C)c1ccccc1NC(=O)COC(=O)c1c2c(nc3ccccc13)CCN(Cc1ccccc1)C2	u	-24%	u	u	u	x
CC(=O)CSc1ccc(-c2nc3cc(C)c(C)cc3[nH]2)cn1	i	-22%	u	u	u	u
CC[n+]1c(/C=C/C=C/N(C(C)=O)c2ccccc2)sc2ccccc21	16µM*	-15%	u	x	170%	u
CCOC(=O)c1[nH]c2c(c1Cc1ccccc1OC)C(=O)CC(c1ccc(OCC)cc1)C2 (stereo not given)	i	4%	i	i	-19%	1%
COc1cc(NC(=O)Cn2c(=O)n(-c3ccccc3)c(=O)c3c4c(sc32)CCCC4)cc(OC)c1	i	-2%	u	i	5%	13%
COC(=O)c1ccccc1Nc1ccnc(Cl)n1	i	20µM*	i	i	0%	4%
Nc1nc(Nc2ccc(Cl)cc2)nc(NCc2ccco2)c1[N+](=O)[O-]	i	-197%	16µM*	i	u	-4%
CSc1cccc(NC(=O)/C=C/c2cccc(Cl)c2)c1	u	-22%	18µM*	u	u	24%
CCN(CC)C1CCN(C(=O)c2cnn(-c3nccc(-c4ccccc4OC)n3)c2-c2ccco2)C1 (stereo not given)	x	x	x	i	x	x
Cn1nc(C(F)(F)F)c(/C=N/OC(=O)c2ccccc2)c1SCc1ccc(Cl)cc1	i	26%	18µM*	i	-11%	-24%
N#C/C(=N\Nc1ccc(Cl)cc1)C(=O)c1ccccc1	u	-36%	i	u	u	u
SMILES	KB-3-1 tox	HepG2 tox	KB-V1 cytotox	S2 tox	TGFb inhibitor	ATXN2 expr inh
CC(=O)c1ccc(N2CCN(C(=O)CCCn3c(=O)[nH]c4ccc(Br)cc4c3=O)CC2)cc1	i	-59%	i	u	u	x
COc1ccc(CN2CCC(N(CCc3ccccc3)Cc3ccccc3)CC2)c(OC)c1	u	-49%	13µM*	u	u	u
CC(C)(C)c1nnc(NS(=O)(=O)c2ccc(N)cc2)s1	x	x	x	i	x	0%
c1ccc(N2CCN(c3ncnc4c3nc3n4CCCCC3)CC2)cc1	u	-20%	u	i	0%	u
Cc1cccc(OC(=O)CSc2nnc(CNC(=O)c3ccccc3)o2)c1C	i	10%	i	i	-11%	3%
CCc1ccc(OCCNC(=O)c2ccccc2SCc2ccc(F)cc2)cc1	i	-6%	18µM*	i	u	-15%
CC(Oc1ccc2c(c1)c1ccnc3c4ccccc4c(=O)n2c13)C(=O)NCCN1CCOCC1 (stereo not given)	i	11µM*	i	i	0%	-2%
Cc1ccc(S(=O)(=O)N(CC(O)Cn2c3ccccc3c3ccccc32)c2cccc(C(N)=O)c2)cc1 (stereo not given)	u	11µM*	u	u	10µM*	u
COC(=O)c1ccccc1NC(=O)Cn1c(=O)n(CCC(=O)NCc2ccc3c(c2)OCO3)c(=O)c2ccccc21	i	5%	i	i	0%	1%
Cc1ccc(S(=O)(=O)N2CCN(C(=O)COC(=O)CC(C)c3ccccc3)CC2)c(C)c1 (stereo not given)	i	8%	i	u	-1%	-3%
COc1cc(/C=C/C(=O)O)ccc1O	i	-5%	i	i	-3%	-1%
O=C(CCl)c1ccc2c(c1)CCCC2	i	-28%	i	x	4%	x
CCCCN(C(=O)c1cc(S(=O)(=O)N2CCOCC2)ccc1F)c1c(N)n(CCCC)c(=O)[nH]c1=O	i	2%	u	i	-18%	-6%
O=C(CC(C(=O)O)n1ccnc1)c1ccc(Cl)cc1 (stereo not given)	i	6%	i	x	-13%	x
Nc1nc(Nc2cccc(Cl)c2)nc(NCc2ccco2)c1[N+](=O)[O-]	16µM*	-185%	u	u	u	u
CC1=C(C(=O)OC(C)C)C(c2ccccc2)NC(=S)N1C (stereo not given)	i	6%	18µM*	i	u	-4%
COc1ccc(CC(=O)NC2CCCc3ccccc32)cc1 (stereo not given)	i	21%	u	x	14%	-15%
Clc1ccc(-c2csc(=Nc3cccnc3)n2CCCn2ccnc2)cc1Cl	15µM*	-45%	10µM*	i	u	-35%
COc1ccc(C(=O)c2cc([N+](=O)[O-])ccc2N2CCN(C)CC2)cc1	2.9µM*	-12%	6.5µM*	i	2%	-23%
